Screening results as filed in PubChem BioAssay.
Rows were chosen to be rich in hits. Some 28% of all compounds tested hit in one or more screens of this group.
CYP2C19 activ: increases human CYP2C19 enzyme activity; recombinant CYP2C19, luciferin-H EGE luminescence; active compounds read high; 0 = fully inhibited enzyme, 1 = untreated enzyme; 96,000 tested, under 10 active; P33261; AID 1025; activation factor at 5 µM;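 active means activation factor of at least 2 at 5 µM in the primary screen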;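 further: 0 = wells with 2.5 mM tranylcypromine and 1 = vehicle-only wells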
CYP2C9 activ: CYP2C9 (human) activation. AID 1024. recombinant CYP2C9, luciferin-H conversion, luminescence; active compounds read high; factor 1 = untreated enzyme, 0 = blocked. 96,000 compounds, 1.4% hits. activation factor at 5 µM;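 active means activation factor of 2 or more for CYP2C9 at a 5 µM dose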;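 further: 0 = sulfaphenazole-blocked wells and 1 = vehicle-only wells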
CYP2C19 inh: human CYP2C19 inhibition. inhibition, % at 5 µM. CYP2C19 Supersomes, luciferin-H EGE luminescence, 30 min. 96,000 compounds, 21% hits. AID 778. P33261;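 active means CYP2C19 inhibition above a set limit at 5 µM in the primary screen, cut at about 50% in these data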;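 further: plate controls were negative control wells for no effect and 2.5 mM tranylcypromine positive control for full effect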
hDAT+cocaine: modulates human dopamine transporter uptake under cocaine. B-score at 10 µM. 110,000 compounds, 1.3% hits. LLC-PK1 hDAT cells, [14C]-dopamine uptake with cocaine IC80; actives deviate in either direction;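 active means Z score or B-score, a plate-position-corrected score, falls beyond the plate's 99.7% confidence bounds, in either direction; inactive means both scores lie inside the 99.7% bounds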;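 further: scored against the spread of the other compound wells on the same plate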
Target sequence (Q01959 whole entry, looked up): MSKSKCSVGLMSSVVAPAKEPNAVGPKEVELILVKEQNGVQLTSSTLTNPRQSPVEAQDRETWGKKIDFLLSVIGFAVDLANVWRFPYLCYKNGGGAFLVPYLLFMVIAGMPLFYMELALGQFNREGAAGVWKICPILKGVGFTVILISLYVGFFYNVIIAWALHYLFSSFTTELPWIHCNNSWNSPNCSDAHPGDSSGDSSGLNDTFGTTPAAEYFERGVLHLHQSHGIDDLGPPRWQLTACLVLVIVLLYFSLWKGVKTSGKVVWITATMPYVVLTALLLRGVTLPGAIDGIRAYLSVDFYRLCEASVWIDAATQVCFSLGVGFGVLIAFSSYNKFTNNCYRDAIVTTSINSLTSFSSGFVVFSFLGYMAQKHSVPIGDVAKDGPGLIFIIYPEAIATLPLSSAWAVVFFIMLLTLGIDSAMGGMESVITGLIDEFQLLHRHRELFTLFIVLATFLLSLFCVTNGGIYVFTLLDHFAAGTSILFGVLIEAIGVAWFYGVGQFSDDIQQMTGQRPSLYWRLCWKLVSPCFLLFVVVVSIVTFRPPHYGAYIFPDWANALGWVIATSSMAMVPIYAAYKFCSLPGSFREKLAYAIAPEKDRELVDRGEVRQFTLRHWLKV
CYP2C9 inhib: human CYP2C9 inhibition; AID 777; P11712; 96,000 compounds, 20% hits; inhibition, % at 5 µM; CYP2C9 Supersomes, luciferin-H conversion, luminescence;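 active means blocking of liver enzyme CYP2C9 beyond about 50% at 5 µM, limit read from the data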
D1 allo mod: allosteric modulators of human D1 dopamine receptor; P21728; HEK293 D1, CRE-luciferase, dopamine EC30 potentiation; actives deviate in either direction; B-score at 10 µM; 58,000 compounds, 5.9% hits; AID 641;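 active means luminescence count or its row- and column-corrected plate score outside the 99.7% band of the plate's sample wells, on either side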
An asterisk follows results filed as active.

COc1ccc(C2NC(=O)C(C)S2)cc1 (stereo not given) was read as CYP2C19 activ 0.6, CYP2C9 activ 0.9, CYP2C19 inh 45, hDAT+cocaine -0.49 and CYP2C9 inhib 5.
Screening CC1Cc2ccccc2N1C(=O)CSc1nnnn1Cc1ccccc1 (stereo not given) returned CYP2C19 activ 0.1, CYP2C9 activ 0.2, CYP2C19 inh 90*, hDAT+cocaine 0.87 and CYP2C9 inhib 84*.
Screening CCS(=O)(=O)C(=C(Nc1ccc(OC)cc1)Nc1ccc(OC)cc1)S(=O)(=O)CC returned CYP2C19 activ 1, CYP2C9 activ 1.1, CYP2C19 inh 2, hDAT+cocaine 0.76, CYP2C9 inhib -7 and D1 allo mod 0.57.
For Cc1onc(-c2ccccc2)c1C(=O)Nc1ccc2c(C)cc(=O)oc2c1 the results were CYP2C19 activ 0.8, CYP2C9 activ 0.6, CYP2C19 inh 15, hDAT+cocaine -0.51, CYP2C9 inhib 40 and D1 allo mod 0.9.
Screening Cc1nn(C)cc1CNC(=O)c1ccc(Br)o1 returned CYP2C19 activ 0.9, CYP2C9 activ 0.9, CYP2C19 inh 14, hDAT+cocaine 0.045, CYP2C9 inhib 8 and D1 allo mod -0.73.
O=C(Nc1ccn(Cc2c(F)c(F)cc(F)c2F)n1)c1cccc(Cn2cc([N+](=O)[O-])cn2)c1 was read as CYP2C19 activ 0.3, CYP2C9 activ 0.2, CYP2C19 inh 73*, hDAT+cocaine -0.16 and CYP2C9 inhib 82*.
Screening O=C1CC(N(O)c2ccccc2)C(=O)N1Cc1ccccc1 (stereo not given) returned CYP2C19 activ 0.2, CYP2C9 activ 1, CYP2C19 inh 78*, hDAT+cocaine -1.3, CYP2C9 inhib 1 and D1 allo mod -4.1.
`CCCOC(=O)C1=C(C)NC2=C(C(=O)CCC2)C1c1cccs1` (stereo not given) gave CYP2C19 activ 0.2, CYP2C9 activ 0.3, CYP2C19 inh 78*, hDAT+cocaine -0.31 and CYP2C9 inhib 71*.
`CCOC(=O)c1[nH]c2cc3c(cc2c1NC(=O)CN1CCC(C)CC1)OCO3` gave CYP2C19 activ 0.4, CYP2C9 activ 0.3, CYP2C19 inh 61* and CYP2C9 inhib 68*.
Screening CN(C)c1nc(N/N=C\c2ccc(Cl)c([N+](=O)[O-])c2)nc(Nc2ccc(F)cc2)n1 returned hDAT+cocaine 1.4.
CC#CCCCC(=O)Nc1cccc(C(=O)O)c1 was read as CYP2C19 activ 0.6, CYP2C9 activ 1, CYP2C19 inh 39, hDAT+cocaine -0.68, CYP2C9 inhib -4 and D1 allo mod -0.88.
CSc1nc(C)cc(OCCNS(=O)(=O)c2ccc(C)cc2)n1 was read as hDAT+cocaine 0.64.
`Cc1ccc(C)c(NC(=O)c2ccc[n+](Cc3ccc([N+](=O)[O-])cc3)c2)c1` gave CYP2C19 activ 1.1, CYP2C9 activ 1.1, CYP2C19 inh -14, hDAT+cocaine -0.56 and CYP2C9 inhib -6.
`CCCCOc1ccc(-c2nnn(C(C)C(=O)OCC)n2)cc1` (stereo not given) gave CYP2C19 activ 0.5, CYP2C9 activ 0.3, CYP2C19 inh 49, hDAT+cocaine 0.25, CYP2C9 inhib 68* and D1 allo mod -0.44.
CC(=O)NCCn1c(SCC(=O)c2ccccc2)nc2ccccc2c1=O was read as CYP2C19 activ 0.3, CYP2C9 activ 0.4, CYP2C19 inh 71*, hDAT+cocaine 2.2, CYP2C9 inhib 55* and D1 allo mod -2.6.
For O=C(CCCn1c(=S)[nH]c2cc3c(cc2c1=O)OCO3)N1CCN(c2ccccc2F)CC1 the results were CYP2C19 activ 1, CYP2C9 activ 0.7, CYP2C19 inh 5, hDAT+cocaine -0.37, CYP2C9 inhib 30 and D1 allo mod 1.2.
Screening CC(C)Sc1nc2c(c(=O)[nH]c(=O)n2C)n1Cc1ccc(Cl)cc1 returned CYP2C19 activ 1, CYP2C9 activ 0.9, CYP2C19 inh -1, hDAT+cocaine -0.87, CYP2C9 inhib 6 and D1 allo mod 23*.
CCCNC(=O)NC(=O)CSc1ccc2c(c1)OCCO2 was read as CYP2C19 activ 0.2, CYP2C9 activ 1, CYP2C19 inh 76*, hDAT+cocaine -0.29 and CYP2C9 inhib 3.
`CS(=O)(=O)N(CC(=O)Nc1ccccc1Sc1ccccc1)c1cccc(Br)c1` gave CYP2C19 activ 0.9, CYP2C9 activ 0.3, CYP2C19 inh 14, hDAT+cocaine -0.035 and CYP2C9 inhib 66*.
Screening Cc1ccc(CN2CCC(C(=O)NCCC(C)C)CC2)o1 returned CYP2C19 activ 1, CYP2C9 activ 0.9, CYP2C19 inh 4, hDAT+cocaine -0.78, CYP2C9 inhib 13 and D1 allo mod 0.18.
Screening COc1ccc(-c2cc3nc(C)cc(C)n3n2)cc1 returned CYP2C19 activ 1, CYP2C9 activ 1.1, CYP2C19 inh 2, hDAT+cocaine 1.1 and CYP2C9 inhib -6.
For Nc1ccc(Cc2nc3c(ccc4ccccc43)[nH]2)cc1 the results were CYP2C19 activ 0.1, CYP2C9 activ 0.7, CYP2C19 inh 86*, hDAT+cocaine 2.4 and CYP2C9 inhib 33.
Screening CC(C)OC(=O)c1nnn(-c2nonc2N)c1CN1CCc2ccccc2C1 returned CYP2C19 activ 0.9, CYP2C9 activ 0.3, CYP2C19 inh 13, hDAT+cocaine -1.4 and CYP2C9 inhib 68*.
`C=CCOC(=O)c1sc(NC(=O)c2ccco2)nc1C` gave CYP2C19 activ 0.8, CYP2C9 activ 0.2, CYP2C19 inh 16, hDAT+cocaine 2.3, CYP2C9 inhib 82* and D1 allo mod -2.7.
Screening CCCOC(=O)c1ccc(-c2c(C)noc2-c2ccc(OC)cc2O)o1 returned CYP2C19 activ 0.2, CYP2C9 activ 0.1, CYP2C19 inh 81*, hDAT+cocaine 2.8*, CYP2C9 inhib 92* and D1 allo mod 0.076.
For O=C(O)CN1C(=O)SC(Nc2ccccc2C(=O)O)C1=O (stereo not given) the results were CYP2C19 activ 1, CYP2C9 activ 1.1, CYP2C19 inh 1, hDAT+cocaine 0.16 and CYP2C9 inhib -9.
For Cc1cccc(OCc2nnc(NC(=O)Cc3cccs3)s2)c1 the results were hDAT+cocaine 0.61.
COc1cccc(-n2nc(-c3ccnn3-c3ccccc3)c(=O)n(C)c2=O)c1 was read as CYP2C19 activ 0.4, CYP2C9 activ 0.6, CYP2C19 inh 62*, hDAT+cocaine 0.53 and CYP2C9 inhib 39.
Cc1c(O)ccc(C(=O)CN2C(=O)c3ccccc3C2=O)c1O was read as CYP2C19 activ 0.2, CYP2C9 activ 0.8, CYP2C19 inh 81*, hDAT+cocaine -0.35 and CYP2C9 inhib 23.
